Source: PubChem BioAssay (NCATS)
Records with an inconclusive call do not appear. A call without a number means that no potency is given here. Activity calls are given as the source filed them. Calls follow the shape of the dose curve; as a rule, active = well fitted curve in the direction sought with a large enough effect; inconclusive = small, poorly fitted or top-dose-only effect, or another doubt; inactive = no such curve, though single readings can be large; an effect the other way counts as inactive or inconclusive.

Assays:
[1] = S16 Schwann cell viability assay (CellTiter-Glo assay) (AID 624031);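 also: native untransfected S16 rat Schwann cells; cellular ATP luminescence as a viability measure; nearly all actives have a fitted effect of over 70% in size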
Procedure, shortened: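 Concentration-effect curves come from CellTiter-Glo luminescence of S16 rat Schwann cells after 24 h compound exposure. Each reading was normalized to DMSO wells (0%) and wells without cells, and curves were ranked by r2 and response magnitude.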

[2] = system: AS120; assay: qHTS profiling for inhibitors of Plasmodium falciparum proliferation (AID 504749); also: nearly all actives have a fitted effect of over 60% in size; also: potency is read from the fitted curve at half-maximal effect; conditions: P. falciparum in erythrocytes, SYBR Green DNA, 72 h; series mostly up to 28.7 µM
Procedure, shortened: (§1)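 Parasite proliferation within erythrocytes, 72 h exposure. Endpoint: SYBR Green I fluorescence after overnight lysis at room temperature. Controls: 0.29 uM artemisinin, DMSO.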

[3] = system: ATS189; assay: as above; conditions: P. falciparum in erythrocytes, SYBR Green DNA, 72 h; series mostly up to 28.7 µM
Procedure, shortened: as §1

[4] = system: CP194; assay: as above; conditions: P. falciparum in erythrocytes, SYBR Green DNA, 72 h; series mostly up to 28.7 µM
Procedure, shortened: as §1

[5] = system: CP201; assay: as above; conditions: P. falciparum in erythrocytes, SYBR Green DNA, 72 h; series mostly up to 28.7 µM
Procedure, shortened: as §1

[6] = system: CP203; assay: as above; conditions: P. falciparum in erythrocytes, SYBR Green DNA, 72 h; series mostly up to 28.7 µM
Procedure, shortened: as §1

[7] = system: CP217; assay: as above; conditions: P. falciparum in erythrocytes, SYBR Green DNA, 72 h; series mostly up to 28.7 µM
Procedure, shortened: as §1

[8] = system: CP237; assay: as above; conditions: P. falciparum in erythrocytes, SYBR Green DNA, 72 h; series mostly up to 28.7 µM
Procedure, shortened: as §1

[9] = system: CP252; assay: as above; conditions: P. falciparum in erythrocytes, SYBR Green DNA, 72 h; series mostly up to 28.7 µM
Procedure, shortened: as §1

[10] = system: CP265; assay: as above; conditions: P. falciparum in erythrocytes, SYBR Green DNA, 72 h; series mostly up to 28.7 µM
Procedure, shortened: as §1

[11] = system: CP268; assay: as above; conditions: P. falciparum in erythrocytes, SYBR Green DNA, 72 h; series mostly up to 28.7 µM
Procedure, shortened: as §1

[12] = system: CP291; assay: as above; conditions: P. falciparum in erythrocytes, SYBR Green DNA, 72 h; series mostly up to 28.7 µM
Procedure, shortened: as §1

[13] = system: CP305; assay: as above; conditions: P. falciparum in erythrocytes, SYBR Green DNA, 72 h; series mostly up to 28.7 µM
Procedure, shortened: as §1

[14] = system: CP325; assay: as above; conditions: P. falciparum in erythrocytes, SYBR Green DNA, 72 h; series mostly up to 28.7 µM
Procedure, shortened: as §1

[15] = system: DIV30; assay: as above; conditions: P. falciparum in erythrocytes, SYBR Green DNA, 72 h; series mostly up to 28.7 µM
Procedure, shortened: as §1

[16] = system: HB3; assay: as above; conditions: P. falciparum in erythrocytes, SYBR Green DNA, 72 h; series mostly up to 28.7 µM
Procedure, shortened: as §1

[17] = system: PC15; assay: as above; conditions: P. falciparum in erythrocytes, SYBR Green DNA, 72 h; series mostly up to 28.7 µM
Procedure, shortened: as §1

[18] = system: SC27B; assay: as above; conditions: P. falciparum in erythrocytes, SYBR Green DNA, 72 h; series mostly up to 28.7 µM
Procedure, shortened: as §1

[19] = system: TAB109; assay: as above; conditions: P. falciparum in erythrocytes, SYBR Green DNA, 72 h; series mostly up to 28.7 µM
Procedure, shortened: as §1

[20] = system: CP215; assay: as above; conditions: P. falciparum in erythrocytes, SYBR Green DNA, 72 h; series mostly up to 28.7 µM
Procedure, shortened: as §1

| SMILES | Potency [1] | Potency [2] | Potency [3] | Potency [4] | Potency [5] | Potency [6] | Potency [7] | Potency [8] | Potency [9] | Potency [10] | Potency [11] | Potency [12] | Potency [13] | Potency [14] | Potency [15] | Potency [16] | Potency [17] | Potency [18] | Potency [19] | Potency [20] |
| --- | --- | --- | --- | --- | --- | --- | --- | --- | --- | --- | --- | --- | --- | --- | --- | --- | --- | --- | --- | --- |
| CC1(C)SC2[C@@H](N=CN3CCCCCC3)C(=O)N2[C@H]1C(=O)O (stereo partly drawn) | inactive | inactive | inactive | inactive | inactive | inactive | inactive | inactive | inactive | inactive | inactive | inactive | inactive | inactive | inactive | inactive | inactive | inactive | inactive | – |
| CC(C)(C)NC[C@H](O)CSc1nc(-c2ccc(C(N)=O)s2)cs1 | inactive | inactive | inactive | inactive | inactive | inactive | inactive | inactive | inactive | inactive | inactive | inactive | inactive | inactive | inactive | inactive | inactive | inactive | inactive | inactive |
| CC(C)C(=O)OCC(=O)[C@@]12OC(C3CCCCC3)O[C@@H]1CC1C3CCC4=CC(=O)C=C[C@]4(C)C3[C@@H](O)C[C@@]12C (stereo partly drawn) | – | 0.794 µM (active) | 0.891 µM (active) | – | – | – | 0.794 µM (active) | 1.41 µM (active) | 1 µM (active) | 1 µM (active) | – | – | 0.849 µM (active) | – | – | 1.12 µM (active) | 1.58 µM (active) | 1.26 µM (active) | 0.708 µM (active) | – |
| C=C1/C(=C\C=C2/CCC[C@]3(C)[C@@H]([C@H](C)/C=C/[C@@H](O)C4CC4)CC[C@@H]23)C[C@@H](O)C[C@@H]1O | inactive | – | inactive | inactive | inactive | inactive | inactive | inactive | inactive | – | inactive | – | inactive | inactive | inactive | inactive | inactive | inactive | inactive | inactive |
| C/C=C1/NN(CCCN2CCN(c3cccc(Cl)c3)CC2)C(=O)N1CCOc1ccccc1 | inactive | inactive | inactive | inactive | inactive | – | inactive | – | inactive | inactive | inactive | – | inactive | inactive | – | inactive | inactive | inactive | inactive | inactive |
| COc1ccc(S(=O)(=O)N2c3ccc(Cl)cc3[C@](O)(c3ccccc3Cl)[C@@H]2C(=O)N2CCC[C@H]2C(N)=O)cc1OC | inactive | – | inactive | inactive | inactive | inactive | inactive | – | inactive | inactive | inactive | inactive | inactive | inactive | inactive | inactive | – | – | inactive | inactive |
| CC1=C(c2ccc(NN=C(C#N)C#N)cc2)NNC(=O)C1 | inactive | inactive | inactive | inactive | inactive | inactive | inactive | inactive | inactive | inactive | inactive | inactive | inactive | inactive | inactive | inactive | inactive | inactive | inactive | inactive |
| CC(CN1CC(=O)NC(=O)C1)N1CC(=O)NC(=O)C1 (stereo not drawn) | inactive | inactive | inactive | inactive | inactive | inactive | inactive | inactive | inactive | inactive | inactive | inactive | inactive | inactive | inactive | inactive | inactive | inactive | inactive | – |
| C=C[C@@]1(C)C[C@H](OC(=O)CSC(C)(C)CNC(=O)[C@@H](N)C(C)C)[C@@]2(C)C(C)CC[C@@]3(CCC(=O)[C@@H]32)[C@H](C)[C@H]1O (stereo partly drawn) | – | 3.55 µM (active) | 11.2 µM (active) | 1.9 µM (active) | – | 1.07 µM (active) | 5.62 µM (active) | 1.41 µM (active) | 1.26 µM (active) | – | 3.01 µM (active) | 1.69 µM (active) | 0.379 µM (active) | 0.213 µM (active) | 7.57 µM (active) | – | – | 5.62 µM (active) | 0.891 µM (active) | 1.69 µM (active) |
